Each structure is given as a SMILES string. “And” between values parts separate entries of the source, which are not always exact repeats. Identical values can stand only once. Residues, ends and D or L forms follow the SMILES beside them. *: point of attachment. Cbz = O=C(OCc1ccccc1)*; CH2F = FC*

Conditions in all cases: Compound concentration 20.0 uM
The target of assay [1] is Tyrosine-protein kinase ABL1 (Homo sapiens) (UniProt P00519).
Assay [2] addresses Bromodomain-containing protein 4 (Homo sapiens) (UniProt O60885).
Assay [3] addresses Cyclin-dependent kinase 2 (Homo sapiens) (UniProt P24941).
The target of assay [4] is Casein kinase I isoform delta (Homo sapiens) (UniProt P48730).
Assay [5] has as its target T1, Aurora kinase A (Homo sapiens) (UniProt O14965).
T1 sequence (whole entry): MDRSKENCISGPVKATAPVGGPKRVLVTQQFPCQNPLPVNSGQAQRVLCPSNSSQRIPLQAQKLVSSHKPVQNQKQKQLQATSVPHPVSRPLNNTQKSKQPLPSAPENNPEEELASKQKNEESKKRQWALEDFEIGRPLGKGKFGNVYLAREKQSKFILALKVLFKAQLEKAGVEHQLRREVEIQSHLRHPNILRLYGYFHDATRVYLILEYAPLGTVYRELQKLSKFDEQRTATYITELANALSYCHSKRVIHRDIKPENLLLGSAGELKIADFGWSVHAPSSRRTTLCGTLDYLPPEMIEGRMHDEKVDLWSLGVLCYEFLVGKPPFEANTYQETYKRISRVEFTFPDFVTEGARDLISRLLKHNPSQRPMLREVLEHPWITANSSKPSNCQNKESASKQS

Assay [6] has as its target T2, Transcription intermediary factor 1-alpha (Homo sapiens) (UniProt O15164).
T2 sequence (whole entry): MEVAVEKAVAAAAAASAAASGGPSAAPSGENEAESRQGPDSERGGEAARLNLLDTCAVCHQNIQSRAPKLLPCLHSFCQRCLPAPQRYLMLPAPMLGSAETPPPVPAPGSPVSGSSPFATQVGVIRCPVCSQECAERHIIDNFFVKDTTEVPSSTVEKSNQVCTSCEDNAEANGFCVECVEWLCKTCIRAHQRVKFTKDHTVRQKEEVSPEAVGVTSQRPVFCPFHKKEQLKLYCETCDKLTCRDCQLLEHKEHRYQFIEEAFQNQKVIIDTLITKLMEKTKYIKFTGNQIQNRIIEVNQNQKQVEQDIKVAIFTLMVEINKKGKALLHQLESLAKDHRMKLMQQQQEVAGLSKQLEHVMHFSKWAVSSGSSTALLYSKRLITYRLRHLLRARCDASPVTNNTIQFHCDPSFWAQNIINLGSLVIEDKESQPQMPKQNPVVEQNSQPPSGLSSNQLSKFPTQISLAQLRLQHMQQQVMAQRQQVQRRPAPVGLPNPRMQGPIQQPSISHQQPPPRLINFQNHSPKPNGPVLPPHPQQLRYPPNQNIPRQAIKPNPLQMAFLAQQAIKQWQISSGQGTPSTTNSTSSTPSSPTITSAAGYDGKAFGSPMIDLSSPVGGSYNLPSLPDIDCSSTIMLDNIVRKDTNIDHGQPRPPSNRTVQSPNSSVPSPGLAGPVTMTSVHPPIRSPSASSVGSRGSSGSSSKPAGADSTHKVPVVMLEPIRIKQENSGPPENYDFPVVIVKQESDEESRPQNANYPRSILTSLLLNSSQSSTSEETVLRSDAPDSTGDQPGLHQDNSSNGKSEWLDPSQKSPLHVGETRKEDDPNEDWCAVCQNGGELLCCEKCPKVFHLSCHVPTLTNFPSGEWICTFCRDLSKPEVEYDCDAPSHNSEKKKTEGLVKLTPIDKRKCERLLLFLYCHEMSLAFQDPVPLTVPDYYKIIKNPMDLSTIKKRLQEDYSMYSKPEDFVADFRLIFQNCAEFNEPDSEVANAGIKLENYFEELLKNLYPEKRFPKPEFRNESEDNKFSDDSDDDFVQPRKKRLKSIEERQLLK

In assay [7] the target is Glycogen synthase kinase-3 beta (Homo sapiens) (UniProt P49841).
For assay [8], the target named is Mitogen-activated protein kinase 1 (Homo sapiens) (UniProt P28482).
Sequence of Mitogen-activated protein kinase 1 (Homo sapiens) (P28482 whole entry): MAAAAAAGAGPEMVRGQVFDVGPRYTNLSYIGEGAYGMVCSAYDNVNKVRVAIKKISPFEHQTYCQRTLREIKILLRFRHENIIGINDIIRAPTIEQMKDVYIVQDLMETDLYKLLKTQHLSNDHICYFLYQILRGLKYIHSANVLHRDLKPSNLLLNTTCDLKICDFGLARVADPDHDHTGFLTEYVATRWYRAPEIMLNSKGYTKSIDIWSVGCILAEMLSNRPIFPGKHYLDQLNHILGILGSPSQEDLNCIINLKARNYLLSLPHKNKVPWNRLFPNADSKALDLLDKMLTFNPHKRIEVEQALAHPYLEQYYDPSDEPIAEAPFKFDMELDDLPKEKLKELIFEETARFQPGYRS

Sequence of Tyrosine-protein kinase ABL1 (Homo sapiens) (P00519 whole entry): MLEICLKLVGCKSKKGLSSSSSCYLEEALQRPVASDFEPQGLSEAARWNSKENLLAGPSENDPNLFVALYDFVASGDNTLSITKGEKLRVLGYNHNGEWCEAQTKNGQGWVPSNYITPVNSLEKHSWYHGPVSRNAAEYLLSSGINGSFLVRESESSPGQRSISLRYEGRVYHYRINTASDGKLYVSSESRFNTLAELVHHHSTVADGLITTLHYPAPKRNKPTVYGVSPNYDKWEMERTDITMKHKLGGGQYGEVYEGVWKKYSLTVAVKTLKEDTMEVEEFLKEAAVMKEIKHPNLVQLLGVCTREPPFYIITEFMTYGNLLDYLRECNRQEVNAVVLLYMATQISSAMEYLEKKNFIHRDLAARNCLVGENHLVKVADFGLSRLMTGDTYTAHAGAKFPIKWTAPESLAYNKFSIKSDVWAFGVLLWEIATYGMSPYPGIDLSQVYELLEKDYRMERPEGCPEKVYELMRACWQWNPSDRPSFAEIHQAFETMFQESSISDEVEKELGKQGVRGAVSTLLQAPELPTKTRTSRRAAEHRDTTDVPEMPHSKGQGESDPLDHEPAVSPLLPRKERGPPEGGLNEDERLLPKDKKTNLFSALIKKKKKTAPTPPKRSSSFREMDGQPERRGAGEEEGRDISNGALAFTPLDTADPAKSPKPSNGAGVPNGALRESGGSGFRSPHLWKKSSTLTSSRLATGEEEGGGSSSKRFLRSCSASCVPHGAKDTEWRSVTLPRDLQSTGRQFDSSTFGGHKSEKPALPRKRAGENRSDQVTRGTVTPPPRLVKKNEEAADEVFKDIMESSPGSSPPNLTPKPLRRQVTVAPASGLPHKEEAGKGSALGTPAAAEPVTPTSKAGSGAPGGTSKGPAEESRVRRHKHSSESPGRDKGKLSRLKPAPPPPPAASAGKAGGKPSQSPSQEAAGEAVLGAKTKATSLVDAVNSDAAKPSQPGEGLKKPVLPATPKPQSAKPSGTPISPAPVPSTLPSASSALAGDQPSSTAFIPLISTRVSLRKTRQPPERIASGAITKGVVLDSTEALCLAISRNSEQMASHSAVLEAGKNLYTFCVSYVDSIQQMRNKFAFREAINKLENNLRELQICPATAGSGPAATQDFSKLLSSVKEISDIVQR
Sequence of Casein kinase I isoform delta (Homo sapiens) (P48730 whole entry, looked up, canonical isoform): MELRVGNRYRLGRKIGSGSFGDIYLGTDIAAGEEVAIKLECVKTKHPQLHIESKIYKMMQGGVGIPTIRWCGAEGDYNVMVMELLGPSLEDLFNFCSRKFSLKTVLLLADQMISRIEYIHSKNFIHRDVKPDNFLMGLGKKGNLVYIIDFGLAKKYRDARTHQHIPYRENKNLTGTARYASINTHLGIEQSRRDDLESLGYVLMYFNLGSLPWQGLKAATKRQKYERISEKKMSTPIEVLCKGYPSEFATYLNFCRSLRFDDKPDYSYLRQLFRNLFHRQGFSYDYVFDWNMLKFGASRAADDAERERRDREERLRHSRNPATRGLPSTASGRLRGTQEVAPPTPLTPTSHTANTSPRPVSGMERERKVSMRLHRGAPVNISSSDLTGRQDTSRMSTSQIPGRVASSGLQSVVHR
Sequence of Glycogen synthase kinase-3 beta (Homo sapiens) (P49841 whole entry, looked up): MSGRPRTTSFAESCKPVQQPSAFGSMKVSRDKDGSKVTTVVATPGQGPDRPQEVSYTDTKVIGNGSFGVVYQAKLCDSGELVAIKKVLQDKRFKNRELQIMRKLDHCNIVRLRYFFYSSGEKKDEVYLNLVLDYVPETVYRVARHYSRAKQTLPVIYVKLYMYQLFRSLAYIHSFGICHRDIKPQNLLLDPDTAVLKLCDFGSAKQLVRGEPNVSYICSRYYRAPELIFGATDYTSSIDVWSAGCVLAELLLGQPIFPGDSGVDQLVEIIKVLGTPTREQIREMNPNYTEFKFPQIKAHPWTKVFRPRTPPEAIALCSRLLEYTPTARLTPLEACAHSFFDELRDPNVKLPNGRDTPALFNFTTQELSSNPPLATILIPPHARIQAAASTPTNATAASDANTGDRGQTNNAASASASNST

A word on the ΔTm: it is the shift of the melting midpoint relative to a reference. On to `FC(F)(F)Oc1ccc(Oc2ccnc(N3CCC(NC(=S)Nc4cccnc4)CC3)c2Cl)c(Cl)c1`, for which the ΔTm in assay [1] was 0 °C and -0.06 °C; in assay [2] it was -3.17 °C and -5.35 °C; in assay [3], -0.35 °C and 0.35 °C; in assay [4], -2.73 °C and 0.27 °C; in assay [5], 0.16 °C and -1.29 °C; in assay [6] it was 1.66 °C and 0 °C.

For the compound `Nc1nc(C(F)(F)F)nc2c1nnn2C[C@H]1CN(Cc2nccs2)CCO1`, the ΔTm in assay [1] was 0.2 °C; in assay [2] it was -2.15 °C; in assay [3], 0.32 °C; in assay [4] it was -0.15 °C; in assay [7] it was -0.98 °C; in assay [8] it was 0.32 °C. Moreover, the ΔTm in assay [5] is -1.21 °C; in assay [6], 0.71 °C.

For `N[C@@H](CCNCc1ccc(Cl)cc1)C(=O)N1CCCCC1`, the ΔTm in assay [1] is 0.49 °C; in assay [2], -3.21 °C; in assay [3] it was 0 °C; in assay [4], -0.34 °C; in assay [7], -0.21 °C; in assay [8], 0.19 °C. For the same compound, the figures for the ΔTm in assay [5] and in assay [6] were -2.45 °C and 0.39 °C, respectively.

For `CCN(CC)c1ccc(C2=NNC(=O)C[C@H]2C)cc1[N+](=O)[O-]`, the ΔTm in assay [1] was 0.04 °C; in assay [2], 0.2 °C; in assay [3] it was -0.04 °C; in assay [4], 0.06 °C; in assay [7], 0.13 °C; in assay [8] it was -0.11 °C. Further, the values for the ΔTm in assay [5] and in assay [6] were -0.2 °C and -0.15 °C, respectively.

With `CCC(CC)(NC(=O)C(C)C)C(=O)N[C@@H](CCCNC(=N)N)C(=O)NC1(C(=O)NC(c2ccc(F)cc2)c2ccc(F)cc2)CCCC1`, the ΔTm is 0.63 °C in assay [1]; -1.92 °C in assay [2]; -0.27 °C in assay [3]; 0.35 °C in assay [4]; -0.5 °C in assay [7]; -0.02 °C in assay [8]. The ΔTm was -0.05 °C in assay [5] and -1.17 °C in assay [6].

As to `Nc1cccc(Nc2ncc(-c3ccc(Cl)cc3)o2)c1`, the ΔTm was determined as 9.33 °C in assay [1]; 0.39 °C in assay [2]; 9.01 °C in assay [3]; 0.43 °C in assay [4]; 7.51 °C in assay [7]; 0.54 °C in assay [8]. For the same compound, the values for the ΔTm in assay [5] and in assay [6] were 6.87 °C and -0.45 °C, respectively.

With `O=C(c1cc(Cc2n[nH]c(=O)c3ccccc23)ccc1F)N1CCN(C(=O)C2CC2)CC1`, the ΔTm is 0.22 °C in assay [1]; 15.7 °C in assay [2]; 0.66 °C in assay [3]; -0.42 °C in assay [4]; -4.34 °C in assay [7]; 0.4 °C in assay [8]. For the same compound, the ΔTm is -2.14 °C in assay [5] and -1.81 °C in assay [6].

Consider `O=C1COc2c(cccc2[C@@H](O)CNCCN(C(=O)CCNCCc2ccc(Cl)c(Cl)c2)C2CCCCC2)N1`, for which the ΔTm in assay [1] is 0.38 °C; in assay [2], -1.19 °C; in assay [3], 0.73 °C; in assay [4] it was 0.16 °C; in assay [7] it was 0.42 °C; in assay [8], 0.56 °C. For the same compound, the ΔTm in assay [5] was -1.62 °C; in assay [6] it was 1.39 °C.

As for `COCc1nc2cnc3cc(-c4c(C)noc4C)c(OC[C@H]4CCNC4)cc3c2n1[C@H](C)c1ccccc1`, the ΔTm in assay [1] is 0.66 °C; in assay [3] it was 0.15 °C; in assay [4] it was 0.02 °C; in assay [7], -0.25 °C; in assay [8], 0.32 °C; in assay [5], -1.27 °C. Besides, the ΔTm in assay [6] worked out at 1.49 °C.

Consider `COc1cc2/c(=N/c3ccc(Br)cc3F)nc[nH]c2cc1OCC1CCN(C)CC1`, for which the ΔTm in assay [2] is -0.83 °C; in assay [3], 0.52 °C; in assay [4], 1.25 °C; in assay [7] it was -0.61 °C; in assay [8], 0.07 °C; in assay [6], -1.14 °C.

As for `O=C(NO)c1ccc(CN(c2cnccn2)c2cnccn2)cc1`, the ΔTm in assay [1] is 0.4 °C; in assay [2], -1.6 °C; in assay [3], -0.02 °C; in assay [4], 0.05 °C; in assay [7] it was -1.38 °C; in assay [8], -0.44 °C. In addition, the ΔTm in assay [5] was -0.32 °C; in assay [6], -1.38 °C.

Take `Nc1ccccc1NC(=O)CCCCCC(=O)Nc1ccccc1`: the ΔTm is 0.27 °C in assay [1]; -2.09 °C in assay [2]; 0.5 °C in assay [3]; 0.04 °C in assay [4]; -0.05 °C in assay [7]; 0.2 °C in assay [8]. Also, the ΔTm in assay [5] is -0.94 °C; in assay [6], -0.62 °C.

Consider `COc1cccc(Nc2c(C(N)=O)cnc3c(C)cc(S(=O)(=O)c4cccc(C(=O)N(C)C)c4)cc23)c1`, for which the ΔTm in assay [1] is 0.62 °C; in assay [2] it was -2.14 °C; in assay [3], 0.36 °C; in assay [4], -0.04 °C; in assay [7] it was 0.04 °C; in assay [8], 0.14 °C. Besides, the ΔTm was -0.98 °C in assay [5] and -0.26 °C in assay [6].

On to `CNc1ncc2cc(-c3cc(NC(=O)NCCC(C)(C)C)c(F)cc3C)c(C)nc2n1`, for which the ΔTm in assay [2] is -2.79 °C; in assay [3], 0.45 °C; in assay [4] it was 0.25 °C; in assay [7], 1.15 °C; in assay [8], -2.34 °C; in assay [5], -0.92 °C. Moreover, the ΔTm in assay [6] was -0.11 °C.

In the case of `Cc1nc(Nc2ncc(C(=O)Nc3c(C)cccc3Cl)s2)cc(N2CCN(CCO)CC2)n1`, the ΔTm was -1.33 °C in assay [2]; 0.19 °C in assay [3]; 1.36 °C in assay [4]; -0.52 °C in assay [7]; -0.01 °C in assay [8]; 4.44 °C in assay [5]. In addition, the shift in melting temperature (ΔTm) in assay [6] was -0.67 °C.

`CCNC(=O)NCCSC[C@H]1O[C@@H](n2cnc3c(N)ncnc32)[C@H](O)[C@@H]1O`: the ΔTm in assay [1] was 0.85 °C; in assay [2], -1.51 °C; in assay [3], 0.53 °C; in assay [4] it was 0.63 °C; in assay [7], -0.36 °C; in assay [8] it was -1.34 °C. Further, the results for the ΔTm in assay [5] and in assay [6] were -0.19 °C and -1.13 °C, respectively.

Consider `OC[C@H]1O[C@@H](c2ccc(Cl)c(Cc3ccc(OCCOC4CC4)cc3)c2)[C@H](O)[C@@H](O)[C@@H]1O`, for which the ΔTm is 0.7 °C in assay [1]; -2.67 °C in assay [2]; 0.19 °C in assay [3]; -1.19 °C in assay [4]; -0.38 °C in assay [7]; 0.15 °C in assay [8]. Besides, the ΔTm in assay [5] was -2.84 °C; in assay [6] it was 0.19 °C.

Consider `CN1CCN(c2ccc3nc(-c4c(N)c5c(F)cccc5[nH]c4=O)[nH]c3c2)CC1`, for which the ΔTm in assay [2] was -0.49 °C; in assay [3], 0.73 °C; in assay [4], 2.74 °C; in assay [7], 3.22 °C; in assay [8] it was -0.2 °C; in assay [5], 2.63 °C. Moreover, the ΔTm in assay [6] is -0.57 °C.

For the compound `COc1ccc(/C=C/C(=O)NO)c(-c2ccc(-c3ccccc3)cc2)c1`, the ΔTm is -1.93 °C in assay [1]; 2.27 °C in assay [2]; 0.43 °C in assay [3]; -0.46 °C in assay [4]; 3.08 °C in assay [7]; -9.33 °C in assay [8]. The ΔTm in assay [5] came out at 2.77 °C; in assay [6] it was 3.31 °C.

In the case of `COC(=O)CC(NC(=O)C(C)NC(=O)C(NC(=O)C(CC(=O)OC)NC(=O)C(NC(=O)OCc1ccccc1)C(C)C)C(C)C)C(=O)CF` (centres undefined) (Cbz-VD(OMe)VAD(OMe)-CH2F; configuration not given here), the ΔTm in assay [1] was 0.15 °C; in assay [2], -1.13 °C; in assay [3], 0.27 °C; in assay [4] it was -0.22 °C; in assay [7], 0.19 °C; in assay [8], 0.29 °C. Moreover, the ΔTm in assay [5] is -1.87 °C; in assay [6], -0.97 °C.

As for `COc1cc(Nc2ncc(F)c(Nc3ccc4c(n3)NC(=O)C(C)(C)O4)n2)cc(OC)c1OC`, the ΔTm in assay [1] is 4.14 °C; in assay [2], -1.7 °C; in assay [3], 0.13 °C; in assay [4] it was -0.37 °C; in assay [7], 2.52 °C; in assay [8] it was -3.17 °C. Besides, the ΔTm in assay [6] is -0.42 °C.

With `CSc1cccc(Nc2ncc3cc(-c4c(Cl)cccc4Cl)c(=O)n(C)c3n2)c1`, the ΔTm was -0.42 °C in assay [2]; 0.94 °C in assay [3]; 0.35 °C in assay [4]; -1 °C in assay [8]; -0.33 °C in assay [5].

(Values after ChEMBL document CHEMBL5724796, “Tm Shift (DSF) assay results for EUbOPEN Chemogenomics Library” (2024).)
